Assay results from ChEMBL document CHEMBL3988442, “University of Dundee, Small-Polar-MMV Screening Library” (2021).
For some assays here: Results with a measured potency or affinity are listed apart.

Legend:
Design in all cases: scale not given: direction of the effect not stated beside the values
[1] = target: Protein translocase subunit SecA (Escherichia coli (strain K12)) (UniProt P10408); experiment: Assay to Identify E. coli SecA ATPase Inhibitors; type: functional; conditions: 30 µM
[2] = target: T1, Ubiquitin-activating enzyme e1, putative (Leishmania donovani (strain BPK282A1)) (UniProt E9BSI1); experiment: Leishmania donovani Ubiquitin Activating Enzyme (LdE1); type: functional; conditions: 30 µM
T1 sequence (whole entry): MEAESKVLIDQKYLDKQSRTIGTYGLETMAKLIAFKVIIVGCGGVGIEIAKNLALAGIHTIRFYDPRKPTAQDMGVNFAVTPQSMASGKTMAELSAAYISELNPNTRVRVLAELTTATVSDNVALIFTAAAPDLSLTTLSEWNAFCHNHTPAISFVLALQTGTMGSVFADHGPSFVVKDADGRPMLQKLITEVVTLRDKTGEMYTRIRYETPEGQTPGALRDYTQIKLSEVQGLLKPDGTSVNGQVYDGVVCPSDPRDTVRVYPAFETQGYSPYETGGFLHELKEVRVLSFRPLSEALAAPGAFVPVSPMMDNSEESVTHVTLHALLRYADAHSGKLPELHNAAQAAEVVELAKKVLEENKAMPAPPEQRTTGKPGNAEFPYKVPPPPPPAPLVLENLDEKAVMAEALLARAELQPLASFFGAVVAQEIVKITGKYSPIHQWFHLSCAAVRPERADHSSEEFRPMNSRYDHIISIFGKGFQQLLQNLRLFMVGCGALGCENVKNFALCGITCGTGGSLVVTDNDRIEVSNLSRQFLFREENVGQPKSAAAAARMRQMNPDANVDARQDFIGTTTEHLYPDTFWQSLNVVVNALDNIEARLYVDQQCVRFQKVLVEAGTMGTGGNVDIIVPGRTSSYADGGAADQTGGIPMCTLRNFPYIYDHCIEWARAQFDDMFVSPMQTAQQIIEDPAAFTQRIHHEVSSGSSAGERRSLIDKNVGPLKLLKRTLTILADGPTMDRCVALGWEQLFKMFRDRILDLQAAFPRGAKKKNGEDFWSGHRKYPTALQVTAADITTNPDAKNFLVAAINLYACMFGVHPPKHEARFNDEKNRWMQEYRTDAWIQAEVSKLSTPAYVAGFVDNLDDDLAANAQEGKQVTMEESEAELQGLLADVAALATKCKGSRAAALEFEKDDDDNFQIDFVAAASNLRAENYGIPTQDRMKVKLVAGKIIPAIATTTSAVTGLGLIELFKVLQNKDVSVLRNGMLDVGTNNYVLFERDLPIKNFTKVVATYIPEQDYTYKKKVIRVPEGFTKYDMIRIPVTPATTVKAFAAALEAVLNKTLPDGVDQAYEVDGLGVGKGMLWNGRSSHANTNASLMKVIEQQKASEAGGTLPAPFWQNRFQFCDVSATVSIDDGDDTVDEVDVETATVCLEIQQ

[3] = target: AMP-activated protein kinase, AMPK (Homo sapiens) (UniProt P54646+O43741+P54619+Q9UGJ0+Q9Y478+Q13131+Q9UGI9); experiment: AMP-dependent Kinase enzyme assay. An in vitro enzyme assay that detects ADP turnover that is directly proportional to AMPK activity. This uses naive AMPK that is activated during the assay with MK-8722; type: functional; conditions: 30 µM
[4] = target: Sialic acid-binding Ig-like lectin 9 (Homo sapiens) (UniProt Q9Y336); experiment: Hs-Siglec9 ALPHAscreen SOP 20170721; conditions: 10 µM
Trypanosoma cruzi = experiment: Trypanosoma cruzi phosphomannomutase and mannose-1-phosphate guanylyltransferase assay; type: functional; conditions: 10 µM
[5] = target: T2, Arginase-2, mitochondrial (Homo sapiens) (UniProt P78540); experiment: in vitro enzyme assay to detect the production of urea directly proportional to the activity of Arginase II; type: functional; conditions: 33.3 µM; also: in the data most compounds retested in dose-response had high values
T2 sequence (whole entry): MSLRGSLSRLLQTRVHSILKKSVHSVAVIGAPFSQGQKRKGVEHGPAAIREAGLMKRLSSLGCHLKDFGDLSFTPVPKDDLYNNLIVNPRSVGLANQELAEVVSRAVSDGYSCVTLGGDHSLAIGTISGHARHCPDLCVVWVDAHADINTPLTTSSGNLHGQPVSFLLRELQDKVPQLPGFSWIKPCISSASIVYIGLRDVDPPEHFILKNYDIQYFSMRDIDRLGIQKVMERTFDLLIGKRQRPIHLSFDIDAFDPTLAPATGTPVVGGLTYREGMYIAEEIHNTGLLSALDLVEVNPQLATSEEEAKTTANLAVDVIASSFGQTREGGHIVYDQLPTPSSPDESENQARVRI

[6] = target: T3, Proteasome subunit beta (Trypanosoma cruzi) (UniProt O96673); experiment: Trypanosoma cruzi proteasome chymotrypsin-like activity (TcProtChymo) assay.; also: in the data most compounds retested in dose-response had high values; type: functional; conditions: 9.37 µM
T3 sequence (whole entry): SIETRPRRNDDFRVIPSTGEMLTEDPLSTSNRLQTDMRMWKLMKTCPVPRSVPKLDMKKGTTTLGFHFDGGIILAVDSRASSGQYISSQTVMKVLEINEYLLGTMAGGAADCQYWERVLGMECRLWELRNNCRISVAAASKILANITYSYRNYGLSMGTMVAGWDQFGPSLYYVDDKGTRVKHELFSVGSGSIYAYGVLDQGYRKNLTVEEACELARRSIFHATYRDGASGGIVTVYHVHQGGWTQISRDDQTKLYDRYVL

Homo sapiens = organism: Homo sapiens; experiment: To identify inhibition of the IFN signalling (Jak-Stat) pathway via expression of an eGFP reporter gene under the control of an IFN-stimulated response element (ISRE) containing MxA promoter.; type: functional; conditions: 30 µM
[7] = target: T4, Tyrosyl-tRNA synthetase, putative (Trypanosoma cruzi (strain CL Brener)) (UniProt Q4DSP6); experiment: Trypanosoma cruzi tyrosyl tRNA synthetase (TcYRS) _High Tyrosine SOP; type: functional; conditions: 30 µM; also: in the data most compounds retested in dose-response had high values
T4 sequence (whole entry): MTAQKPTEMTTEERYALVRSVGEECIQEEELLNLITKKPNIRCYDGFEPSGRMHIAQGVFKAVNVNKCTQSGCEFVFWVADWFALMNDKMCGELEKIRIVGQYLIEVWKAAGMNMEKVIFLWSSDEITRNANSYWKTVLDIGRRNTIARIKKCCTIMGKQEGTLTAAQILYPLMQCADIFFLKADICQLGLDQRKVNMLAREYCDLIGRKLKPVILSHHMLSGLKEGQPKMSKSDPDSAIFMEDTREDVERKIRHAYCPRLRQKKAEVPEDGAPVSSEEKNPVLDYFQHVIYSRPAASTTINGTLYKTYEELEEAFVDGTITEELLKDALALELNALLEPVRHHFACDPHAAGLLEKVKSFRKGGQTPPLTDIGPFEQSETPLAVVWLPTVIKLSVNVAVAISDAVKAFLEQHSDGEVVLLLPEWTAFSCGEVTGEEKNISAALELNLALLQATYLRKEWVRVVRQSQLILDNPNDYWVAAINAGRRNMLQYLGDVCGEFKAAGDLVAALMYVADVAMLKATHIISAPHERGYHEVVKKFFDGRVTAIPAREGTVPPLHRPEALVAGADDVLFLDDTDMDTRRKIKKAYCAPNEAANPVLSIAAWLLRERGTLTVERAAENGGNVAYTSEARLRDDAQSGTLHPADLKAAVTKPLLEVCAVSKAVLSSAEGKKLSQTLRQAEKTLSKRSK

[8] = target: T4, Tyrosyl-tRNA synthetase, putative (Trypanosoma cruzi (strain CL Brener)); experiment: Trypanosoma cruzi tyrosyl tRNA synthetase (TcYRS) SOP; type: functional; conditions: 30 µM
[9] = target: Chromo domain-containing protein 1 (Saccharomyces cerevisiae (strain ATCC 204508 / S288c) (Baker's yeast)) (UniProt P32657); experiment: ScCHD-1 Enzyme Inhibition Assay; type: functional; conditions: 30 µM; also: in the data most compounds retested in dose-response had high values
Chain of Chromo domain-containing protein 1 (Saccharomyces cerevisiae (strain ATCC 204508 / S288c) (Baker's yeast)) (P32657 whole entry, the tested form may be a part): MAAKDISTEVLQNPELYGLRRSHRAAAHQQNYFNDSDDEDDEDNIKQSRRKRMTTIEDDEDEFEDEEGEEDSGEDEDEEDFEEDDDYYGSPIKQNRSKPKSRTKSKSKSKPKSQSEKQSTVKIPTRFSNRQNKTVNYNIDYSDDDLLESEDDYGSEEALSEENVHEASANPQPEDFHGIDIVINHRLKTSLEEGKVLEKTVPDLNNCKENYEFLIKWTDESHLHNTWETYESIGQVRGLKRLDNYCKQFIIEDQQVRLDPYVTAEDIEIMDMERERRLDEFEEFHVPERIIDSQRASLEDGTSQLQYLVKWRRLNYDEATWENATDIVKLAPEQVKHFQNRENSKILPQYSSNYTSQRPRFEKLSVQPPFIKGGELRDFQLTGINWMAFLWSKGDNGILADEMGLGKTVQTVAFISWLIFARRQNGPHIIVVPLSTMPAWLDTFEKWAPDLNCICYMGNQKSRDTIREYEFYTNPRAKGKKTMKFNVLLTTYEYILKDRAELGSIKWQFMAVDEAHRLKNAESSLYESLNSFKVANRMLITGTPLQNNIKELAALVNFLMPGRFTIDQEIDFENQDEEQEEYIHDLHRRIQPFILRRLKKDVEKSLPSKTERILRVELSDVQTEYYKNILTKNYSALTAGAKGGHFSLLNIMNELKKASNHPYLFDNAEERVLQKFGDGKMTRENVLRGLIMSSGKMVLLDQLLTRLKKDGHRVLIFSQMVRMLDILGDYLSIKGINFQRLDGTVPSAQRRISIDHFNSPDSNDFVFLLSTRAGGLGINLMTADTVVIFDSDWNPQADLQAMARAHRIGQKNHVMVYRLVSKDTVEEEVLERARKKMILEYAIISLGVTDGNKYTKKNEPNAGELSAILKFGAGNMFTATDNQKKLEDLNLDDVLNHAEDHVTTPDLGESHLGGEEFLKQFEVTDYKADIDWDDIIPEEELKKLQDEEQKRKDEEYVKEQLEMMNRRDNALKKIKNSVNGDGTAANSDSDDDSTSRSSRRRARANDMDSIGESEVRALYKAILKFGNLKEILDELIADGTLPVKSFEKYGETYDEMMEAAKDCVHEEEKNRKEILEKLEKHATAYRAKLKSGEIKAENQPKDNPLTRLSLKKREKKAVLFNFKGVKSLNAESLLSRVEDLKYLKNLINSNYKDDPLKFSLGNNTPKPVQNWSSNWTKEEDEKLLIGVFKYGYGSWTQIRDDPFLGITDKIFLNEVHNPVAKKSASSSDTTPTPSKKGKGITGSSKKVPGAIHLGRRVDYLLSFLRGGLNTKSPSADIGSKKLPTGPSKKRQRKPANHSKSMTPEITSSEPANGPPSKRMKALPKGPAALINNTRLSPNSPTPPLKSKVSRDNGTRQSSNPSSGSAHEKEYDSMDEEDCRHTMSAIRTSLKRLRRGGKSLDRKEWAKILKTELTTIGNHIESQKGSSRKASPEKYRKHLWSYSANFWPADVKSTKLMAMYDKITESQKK

Chain of Sialic acid-binding Ig-like lectin 9 (Homo sapiens) (Q9Y336 whole entry): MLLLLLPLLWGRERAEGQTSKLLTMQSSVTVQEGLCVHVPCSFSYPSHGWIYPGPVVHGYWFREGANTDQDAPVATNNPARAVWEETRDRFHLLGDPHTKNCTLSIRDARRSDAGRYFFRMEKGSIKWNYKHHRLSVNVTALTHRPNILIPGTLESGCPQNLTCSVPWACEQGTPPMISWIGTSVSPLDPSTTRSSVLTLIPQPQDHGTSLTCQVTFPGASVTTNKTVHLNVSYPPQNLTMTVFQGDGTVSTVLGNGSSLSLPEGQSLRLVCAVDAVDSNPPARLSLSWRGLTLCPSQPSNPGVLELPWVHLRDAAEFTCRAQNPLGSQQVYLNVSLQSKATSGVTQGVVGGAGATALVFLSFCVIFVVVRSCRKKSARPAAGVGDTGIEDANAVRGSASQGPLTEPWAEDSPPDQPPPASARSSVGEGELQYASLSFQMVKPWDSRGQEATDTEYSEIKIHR
Chain of Protein translocase subunit SecA (Escherichia coli (strain K12)) (P10408 whole entry): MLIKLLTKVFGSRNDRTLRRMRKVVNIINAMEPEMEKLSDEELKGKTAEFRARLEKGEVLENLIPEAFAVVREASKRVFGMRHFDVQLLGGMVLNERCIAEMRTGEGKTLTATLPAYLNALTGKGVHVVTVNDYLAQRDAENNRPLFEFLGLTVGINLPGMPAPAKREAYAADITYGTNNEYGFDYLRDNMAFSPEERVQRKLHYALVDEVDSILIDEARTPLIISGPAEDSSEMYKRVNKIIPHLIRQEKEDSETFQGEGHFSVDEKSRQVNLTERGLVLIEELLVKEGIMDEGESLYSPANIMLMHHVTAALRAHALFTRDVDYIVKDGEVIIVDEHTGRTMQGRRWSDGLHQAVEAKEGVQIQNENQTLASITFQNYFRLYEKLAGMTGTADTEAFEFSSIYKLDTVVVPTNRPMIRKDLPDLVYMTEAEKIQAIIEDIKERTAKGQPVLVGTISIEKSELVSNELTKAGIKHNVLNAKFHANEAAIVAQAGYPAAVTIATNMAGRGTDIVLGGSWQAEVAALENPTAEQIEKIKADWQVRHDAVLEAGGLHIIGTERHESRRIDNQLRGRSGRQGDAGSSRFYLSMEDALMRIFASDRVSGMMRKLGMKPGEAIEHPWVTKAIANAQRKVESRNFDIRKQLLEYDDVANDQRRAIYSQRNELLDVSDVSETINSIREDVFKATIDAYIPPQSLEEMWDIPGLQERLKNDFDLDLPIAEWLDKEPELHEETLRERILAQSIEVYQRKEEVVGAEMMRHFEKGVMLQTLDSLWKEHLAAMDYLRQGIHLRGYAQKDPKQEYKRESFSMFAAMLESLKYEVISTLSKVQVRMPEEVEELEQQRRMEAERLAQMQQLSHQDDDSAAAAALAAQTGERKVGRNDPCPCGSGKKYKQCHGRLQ

## COc1cccc(CN(C)S(=O)(=O)N2CCOCC2)c1
[1]
  Percent Effect: -1.1%
[2]
  Percent Effect: 13.2%
[3]
  Percent Effect: 1.96%
[4]
  Percent Effect: -0.478%
Trypanosoma cruzi
  Percent Effect: 2.63%
[5]
  Percent Effect: -10.7%
[6]
  Percent Effect: 22.1%
Homo sapiens
  Percent Effect: 23.5%
[7]
  Percent Effect: 5.32%
[8]
  Percent Effect: 18.2%
[9]
  Percent Effect: -6.9%

## COc1ccc(C2CCCN2C(=O)c2cc3c([nH]c2=O)CCC3)cc1 (stereo not given)
[1]
  Percent Effect: -6.57%
[2]
  Percent Effect: 5.41%
[3]
  Percent Effect: 2.86%
[4]
  Percent Effect: -3.27%
Trypanosoma cruzi
  Percent Effect: -2.73%
[5]
  Percent Effect: 4.58%
[6]
  Percent Effect: 17.5%
Homo sapiens
  Percent Effect: -1.92%
[7]
  Percent Effect: 11.9%
[8]
  Percent Effect: 8.54%
[9]
  Percent Effect: -6.14%

## CC(C#N)CSc1ccccc1NCC(=O)Nc1ccc(F)cc1 (stereo not given)
[1]
  Percent Effect: -7.84%
[2]
  Percent Effect: -5.48%
[3]
  Percent Effect: 17.1%
[4]
  Percent Effect: -9.84%
Trypanosoma cruzi
  Percent Effect: -3.33%
[5]
  Percent Effect: 1.82%
[6]
  Percent Effect: 6.39%
Homo sapiens
  Percent Effect: 3.15%
[7]
  Percent Effect: -8.6%
[8]
  Percent Effect: -10%
[9]
  Percent Effect: -0.597%

## CSCc1cccc(C(=O)N2CCN(CC(C)O)CC2)c1 (stereo not given)
[1]
  Percent Effect: -1.86%
[2]
  Percent Effect: -2.6%
[3]
  Percent Effect: -1.05%
[4]
  Percent Effect: 3.73%
Trypanosoma cruzi
  Percent Effect: -7.68%
[5]
  Percent Effect: 2.13%
[6]
  Percent Effect: 11.8%
Homo sapiens
  Percent Effect: 17.2%
[7]
  Percent Effect: 1.94%
[8]
  Percent Effect: -2.44%
[9]
  Percent Effect: -1.72%

## O=C(c1ccc(Cl)c(Cl)c1)N1CCCC(n2cncn2)C1 (stereo not given)
[1]
  Percent Effect: -0.919%
[2]
  Percent Effect: 2.7%
[3]
  Percent Effect: -3.55%
[4]
  Percent Effect: 0.213%
Trypanosoma cruzi
  Percent Effect: -2.14%
[5]
  Percent Effect: 6.47%
[6]
  Percent Effect: -7%
Homo sapiens
  Percent Effect: 6.82%
[7]
  Percent Effect: 3.96%
[8]
  Percent Effect: 3.66%
[9]
  Percent Effect: 7.67%

## Cc1nc(N2CCCC2)nc2c1CN(C(C)C)CC2
[1]
  Percent Effect: -5.79%
[2]
  Percent Effect: 21.3%
[3]
  Percent Effect: -1.49%
[4]
  Percent Effect: 4.47%
Trypanosoma cruzi
  Percent Effect: 3.28%
[5]
  Percent Effect: -51.8%
[6]
  Percent Effect: 1.71%
Homo sapiens
  Percent Effect: -7.95%
[7]
  Percent Effect: 6.25%
[8]
  Percent Effect: 17.5%
[9]
  Percent Effect: -11.2%

## CN(Cc1cnn(C)c1)C(=O)NC1CCS(=O)(=O)C1 (stereo not given)
[1]
  Percent Effect: 0.0061%
[2]
  Percent Effect: 4.17%
[3]
  Percent Effect: -12.4%
[4]
  Percent Effect: -0.91%
Trypanosoma cruzi
  Percent Effect: 5.15%
[5]
  Percent Effect: -0.442%
[6]
  Percent Effect: 20.5%
Homo sapiens
  Percent Effect: 6.03%
[7]
  Percent Effect: 4.21%
[8]
  Percent Effect: 7.69%
[9]
  Percent Effect: -2.71%

## Cc1nc(C)n(CC2CCCN(c3ncnc4[nH]ccc34)C2)n1 (stereo not given)
[1]
  Percent Effect: -4.25%
[2]
  Percent Effect: 11.4%
[3]
  Percent Effect: 69.9%
[4]
  Percent Effect: 5.73%
Trypanosoma cruzi
  Percent Effect: -4.21%
[5]
  Percent Effect: 0.645%
[6]
  Percent Effect: 15.8%
Homo sapiens
  Percent Effect: 42.8%
[7]
  Percent Effect: 6.25%
[8]
  Percent Effect: 5.06%
[9]
  Percent Effect: -4.67%

## O=C1COC2(COCCN(Cc3cccnc3)C2)CN1c1ccoc1 (stereo not given)
[1]
  Percent Effect: -0.625%
[2]
  Percent Effect: 5.2%
[3]
  Percent Effect: 2.84%
[4]
  Percent Effect: 0.684%
Trypanosoma cruzi
  Percent Effect: -10.6%
[5]
  Percent Effect: 7.1%
[6]
  Percent Effect: 4.87%
Homo sapiens
  Percent Effect: 8.52%
[7]
  Percent Effect: 0%
[8]
  Percent Effect: 1.28%
[9]
  Percent Effect: -1.12%

## CC(C)(C)NC(=O)CNC(=O)CCc1ccccc1Br
[1]
  Percent Effect: -3.98%
[2]
  Percent Effect: 15.3%
[3]
  Percent Effect: -5.91%
[4]
  Percent Effect: 3.62%
Trypanosoma cruzi
  Percent Effect: 4.37%
[5]
  Percent Effect: 23.4%
[6]
  Percent Effect: 21.8%
Homo sapiens
  Percent Effect: -3.55%
[7]
  Percent Effect: 6.32%
[8]
  Percent Effect: 7.69%
[9]
  Percent Effect: -2.98%
